# Test results taken from PubChem BioAssay AID485358 (National Center for Advancing Translational Sciences (NCATS), 2010).
# Screen size: about 340,000 compounds; about 1,800 (0.53%) were called active.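 How the source made its calls: active means activation over 3 SD above normal in the single-dose calcium agonist read (cut at about 30% in these data); inactive means the rest.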 Only a selection was taken, and actives are over-represented in it overall.
# Molecular target: D(2) dopamine receptor (Homo sapiens) (UniProt P14416)
# Assay: HTS Assay for Allosteric Agonists of the Human D2 Dopamine Receptor: Primary Screen for Agonists; further: 0% is about no effect
# Conditions: HEK293 T-REx D2 cells, calcium flux agonist mode; at 2 µM; active compounds read high
# Text: NIH Chemical Genomics Center [NCGC] NIH Molecular Libraries Probe Centers Network [MLPCN] MLPCN Grant: NS064831-01 Assay Submitter (PI): David Sibley Dopamine receptors (DARs) are involved in the etiology and/or therapy of a number of neuropsychiatric and endocrine disorders. For instance, all receptor-based antiparkinsonian drugs work via stimulating the D2 DAR subtype whereas all FDA-approved antipsychotic agents are antagonists of this receptor. […] There are three different types of allosteric modulators that we are seeking, two of which will stimulate or augment receptor signaling, allosteric agonists and potentiators, while the third, allosteric antagonists, will attenuate receptor signaling. The present primary screening assay measures compound agonism by tracking calcium flux in a […], inducible Hek293 Trex D2 cell line.
# Freshly passaged cells are plated in 1536 well black, clear bottom plates at a density of 4000 cells/well in 3 ul of complete media containing 1x tetracycline inducer. After an overnight incubation at […] in 5% CO2, cells are loaded with 2 ul of the no wash Calcium Assay Kit (ABD Bioquest) and incubated at room temperature for 30 to 90 minutes. Agonist read: A 10 cycle (1 second/cycle) baseline measurement is taken and then the FDSS online 1536 pintool delivers 23 nl of compound library (as well as dopamine controls) to the plate. The plate is measured for kinetically at 1 cycle/sec for 180 seconds and is considered to be the agonist portion of the assay (eg, compounds which activate a positive calcium response during this portion are flagged as potential agonists). Following the 180 second read, 1 ul of either an EC20 (positive modulation assay) or EC80 (negative modulation assay) is delivered by an onboard pipette head. Measurements are taken kinetically for an additional 180 seconds.
# Chain of D(2) dopamine receptor (Homo sapiens) (P14416 whole entry, looked up): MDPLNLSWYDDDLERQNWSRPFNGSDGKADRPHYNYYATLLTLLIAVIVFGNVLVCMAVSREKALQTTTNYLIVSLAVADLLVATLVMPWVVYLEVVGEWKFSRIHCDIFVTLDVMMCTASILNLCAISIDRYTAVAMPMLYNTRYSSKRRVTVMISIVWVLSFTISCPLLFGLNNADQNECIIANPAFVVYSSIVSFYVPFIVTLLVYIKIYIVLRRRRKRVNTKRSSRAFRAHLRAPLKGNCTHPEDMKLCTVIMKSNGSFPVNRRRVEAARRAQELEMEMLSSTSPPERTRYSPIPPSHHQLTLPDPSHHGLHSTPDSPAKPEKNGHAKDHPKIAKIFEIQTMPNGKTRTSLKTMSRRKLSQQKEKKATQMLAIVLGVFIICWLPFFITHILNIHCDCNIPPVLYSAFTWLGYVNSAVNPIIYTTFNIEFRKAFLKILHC
row,Compound,activation
1,O=C(CCC(=O)N1C[C@H]2C[C@@H](C1)c1cccc(=O)n1C2)NCc1ccccc1C(F)(F)F,0.976% (inactive)
2,COc1ccc(CN2CCN(c3ccccc3F)CC2)c(OC)c1,71.7% (active)
3,CCOC(=O)C1(Cc2ccc(Cl)cc2)CCN(C(C)CCn2cccn2)CC1 (stereo not given),72.7% (active)
4,CCOC(=O)C1(CCc2ccccc2)CCN(Cc2ccco2)CC1,0.433% (inactive)
5,Cc1cccc(Cn2cccc(C(=O)Nc3ccc4c(c3)OCCO4)c2=O)c1,0.0946% (inactive)
6,COC(=O)C1=C(c2cccc(OCc3ccccc3)c2)C[C@@H]2CC[C@H]1N2C(=O)NNCc1ccccc1,-0.13% (inactive)
7,Cc1nnc(NC(=O)c2cccn(Cc3cccc(F)c3)c2=O)s1,0.455% (inactive)
8,Fc1cccc(F)c1CN1CCN(Cc2c(F)cccc2F)CC1,1.26% (inactive)
9,CC(C)c1ccc(O)c(CN2CCN(c3ccccc3)CC2)c1,-1.71% (inactive)
10,COC(=O)C1=C(c2ccc3ccccc3c2)C[C@@H]2CC[C@H]1N2C(=O)NCCO,-0.422% (inactive)
11,COC(=O)C1=C(c2ccc(F)cc2OCc2ccccc2)C[C@@H]2CC[C@H]1N2C(=O)NCc1ccc(OC)c(OC)c1,-0.652% (inactive)
12,Fc1ccc(N2CCN(Cc3ccc4c(c3)OCO4)CC2)cc1,6.76% (inactive)
13,Oc1cc2c(cc1CN1CCN(c3ccccc3)CC1)OCO2,83.3% (active)
14,CCc1ccc(OCC(=O)N2CCN(CC(=O)Nc3ccccc3Cl)CC2)cc1,1.2% (inactive)
15,COc1ccccc1CN1CCN(C(=O)Cc2ccccc2)CC1,0.485% (inactive)
